Experiment [1] can be described thus: antimalarial activity against Dd2 strain (AID 2302;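 active = growth inhibition above 50% at the single 2 µM test dose, taken to imply half-maximal potency below 2 µM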;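 also: 0% = DMSO untreated growth and 100% = chloroquine plus artemisinin killed control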). Particulars: P. falciparum Dd2 in RBCs, LDH growth readout, 72 h; at 2 µM; hits give high values.
Experiment [2] can be described thus: human hepatoma cell viability loss – ATP luminescence, cytotoxicity control for P. falciparum antimalarial project, primary screen (AID 2303;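 active = inhibition above 50%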;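 also: 0% = DMSO wells and 100% = digitonin-killed cells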). Particulars: HepG2 viability, 24-48 h, at 10 µM, hits give high values.
For experiment [3], the target named is L-lactate dehydrogenase (Plasmodium falciparum (isolate CDC / Honduras)) (UniProt Q27743). Description: PfLDH activity inhibition – cell lysate, 3D7 strain, counter-screen for P. falciparum growth inhibition project (AID 2304).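 Also: 0% = vehicle and 100% = reference inhibitor.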 Conditions: P. falciparum 3D7 crude extract, LDH APAD/NBT absorbance; at 2 µM; hits give high values. (A counterscreen serves to expose hits that act by an unwanted route or on another target.)

A short description of experiment [4]: inhibition of 3D7 malaria parasite growth – strain 3D7 (AID 2306).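 Also: 0% = DMSO wells and 100% = chloroquine plus artemisinin control wells.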 Conditions: P. falciparum 3D7 erythrocytic growth, LDH absorbance, 72 h; at 2 µM; hits give high values.
In experiment [5] the target is Calcium-dependent protein kinase 1 (Plasmodium falciparum (isolate 3D7)) (UniProt P62344). The experiment can be described thus: PfCDPK1 kinase inhibitors, biochemical, TCAMS library (AID 1159585; cut-off not given, nearly all actives have IC50 up to about 0.98 µM;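 also: inhibitors leave more ATP so luminescence rises with inhibition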). Particulars: recombinant PfCDPK1, Kinase-Glo ATP depletion luminescence.
The target in experiment [6] is Plasmodium falciparum protein kinase 6 (PK6, PF3D7_1337100) (UniProt Q8IDW1). Description: PfPK6 kinase inhibitors, biochemical, TCAMS library (AID 1159586). Particulars: recombinant PfPK6, Kinase-Glo ATP depletion luminescence. On the technique in general: In Kinase-Glo more light means more ATP remaining.
Experiment [7] concerns the target Protein kinase 7 (PK7), Plasmodium falciparum 3D7 (PF3D7_0213400) (UniProt Q7YTF7). The experiment can be described thus: inhibition of Plasmodium PK7 catalytic activity – biochemical, TCAMS antimalarial set, Kinase-Glo luminescence (AID 1159587). Conditions: recombinant PfPK7, Kinase-Glo ATP depletion luminescence.
Experiment [8] addresses Calcium-dependent protein kinase 4 (Plasmodium falciparum (isolate 3D7)) (UniProt Q8IBS5). The experiment can be described thus: PfCDPK4 kinase inhibitors, biochemical, TCAMS library (AID 1159588; cut-off not given, nearly all actives have IC50 up to about 0.91 µM). Conditions: recombinant PfCDPK4, Kinase-Glo ATP depletion luminescence.

Data on 18 molecules can be found in PubChem BioAssay.

Molecules are shown by their SMILES. Unmarked numbers belong to inactive results. For part of these data: Measured potencies and affinities stand elsewhere. Activity calls are given as the source filed them. Unless noted, no rule for the calls is given here.

A word on the inhibition: it is the relative decrease from the control value, in per cent.

Sequence of Calcium-dependent protein kinase 1 (Plasmodium falciparum (isolate 3D7)) (P62344 whole entry, looked up): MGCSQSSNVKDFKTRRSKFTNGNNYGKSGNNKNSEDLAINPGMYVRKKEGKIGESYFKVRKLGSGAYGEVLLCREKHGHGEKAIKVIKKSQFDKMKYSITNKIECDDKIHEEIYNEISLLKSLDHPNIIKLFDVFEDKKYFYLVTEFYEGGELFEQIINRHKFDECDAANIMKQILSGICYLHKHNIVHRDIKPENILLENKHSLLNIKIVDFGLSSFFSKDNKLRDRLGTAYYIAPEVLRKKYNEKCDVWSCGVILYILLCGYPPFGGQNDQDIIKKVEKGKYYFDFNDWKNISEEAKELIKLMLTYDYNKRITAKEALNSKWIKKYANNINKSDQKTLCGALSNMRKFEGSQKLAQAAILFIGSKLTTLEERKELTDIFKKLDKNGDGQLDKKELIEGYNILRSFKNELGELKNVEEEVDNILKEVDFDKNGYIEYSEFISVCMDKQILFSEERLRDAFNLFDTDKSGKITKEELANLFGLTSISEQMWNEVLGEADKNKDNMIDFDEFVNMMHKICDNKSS
Sequence of Calcium-dependent protein kinase 4 (Plasmodium falciparum (isolate 3D7)) (Q8IBS5 whole entry, looked up): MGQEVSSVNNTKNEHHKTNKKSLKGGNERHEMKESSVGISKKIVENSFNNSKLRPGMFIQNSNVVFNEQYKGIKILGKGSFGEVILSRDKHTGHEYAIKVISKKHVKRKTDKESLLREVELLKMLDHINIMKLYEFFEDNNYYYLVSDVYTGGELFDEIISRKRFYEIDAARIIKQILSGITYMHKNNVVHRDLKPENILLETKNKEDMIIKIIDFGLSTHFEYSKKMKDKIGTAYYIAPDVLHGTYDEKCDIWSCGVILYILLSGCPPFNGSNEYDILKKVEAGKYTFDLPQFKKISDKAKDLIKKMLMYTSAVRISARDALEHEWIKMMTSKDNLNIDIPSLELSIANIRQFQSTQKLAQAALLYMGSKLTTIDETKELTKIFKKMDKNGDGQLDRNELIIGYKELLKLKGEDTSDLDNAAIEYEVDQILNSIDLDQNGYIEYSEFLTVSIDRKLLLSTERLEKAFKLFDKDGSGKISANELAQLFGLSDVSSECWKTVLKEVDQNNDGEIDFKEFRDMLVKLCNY
Sequence of Protein kinase 7 (PK7), Plasmodium falciparum 3D7 (PF3D7_0213400) (Q7YTF7 1-343): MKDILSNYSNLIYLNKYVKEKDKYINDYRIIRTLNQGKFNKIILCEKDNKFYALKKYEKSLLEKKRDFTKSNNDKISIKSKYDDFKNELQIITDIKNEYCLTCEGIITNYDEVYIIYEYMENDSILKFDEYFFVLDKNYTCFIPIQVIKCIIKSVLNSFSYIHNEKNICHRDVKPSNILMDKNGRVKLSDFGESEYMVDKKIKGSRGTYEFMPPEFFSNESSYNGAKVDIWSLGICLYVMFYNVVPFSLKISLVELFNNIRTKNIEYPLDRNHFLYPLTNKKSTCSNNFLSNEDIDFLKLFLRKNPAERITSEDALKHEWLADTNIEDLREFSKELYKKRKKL
Sequence of Plasmodium falciparum protein kinase 6 (PK6, PF3D7_1337100) (Q8IDW1 1-305): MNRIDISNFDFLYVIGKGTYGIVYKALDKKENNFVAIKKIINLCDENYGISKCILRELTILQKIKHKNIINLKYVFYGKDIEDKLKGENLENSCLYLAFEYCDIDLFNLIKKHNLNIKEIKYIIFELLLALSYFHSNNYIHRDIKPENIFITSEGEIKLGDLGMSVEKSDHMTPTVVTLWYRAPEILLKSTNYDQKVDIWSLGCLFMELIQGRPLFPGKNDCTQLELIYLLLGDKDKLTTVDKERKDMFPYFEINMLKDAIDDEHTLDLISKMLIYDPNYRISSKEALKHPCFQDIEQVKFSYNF
Sequence of L-lactate dehydrogenase (Plasmodium falciparum (isolate CDC / Honduras)) (Q27743 whole entry, looked up): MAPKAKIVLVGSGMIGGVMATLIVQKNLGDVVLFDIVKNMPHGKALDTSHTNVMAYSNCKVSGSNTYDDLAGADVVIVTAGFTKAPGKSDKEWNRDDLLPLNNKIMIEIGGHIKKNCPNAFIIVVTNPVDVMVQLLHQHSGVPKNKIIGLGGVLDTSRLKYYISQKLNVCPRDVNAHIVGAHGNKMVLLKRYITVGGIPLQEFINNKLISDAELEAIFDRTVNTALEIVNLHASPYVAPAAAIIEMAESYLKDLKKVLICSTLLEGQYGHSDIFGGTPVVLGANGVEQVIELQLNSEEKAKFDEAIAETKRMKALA

As for `COc1cccc2cc(C(=O)N[C@@H](CC(C)C)C(=O)N[C@H](/C=N/N3CCOC3=O)Cc3ccccc3)oc12`, the growth inhibition in experiment [1] was 70% (active); in experiment [4] it was 96% (active). Moreover, the results for the inhibition in experiment [2] and in experiment [3] were 6% and -1%, respectively. For the same molecule, the outcome in experiment [5], in experiment [6], in experiment [7] and in experiment [8] was inactive.
For `O=C(Cn1c(SCc2cccc(F)c2F)cc(=O)c2ccccc21)N(CCc1cnc[nH]1)Cc1ccc(-c2ccc(C(F)(F)F)cc2)cc1`, the growth inhibition in experiment [1] was 72% (active); in experiment [4], 101% (active). Besides, the inhibition in experiment [2] is 18%; in experiment [3], 7%. Also, the outcome in experiment [5], in experiment [6], in experiment [7] and in experiment [8] was inactive.
For the molecule `Cc1c(C(=O)N(C)C)sc2c1c(=O)n(Cc1ccccc1)c(=O)n2CC(=O)Nc1ccccc1F`, the growth inhibition was 98% (active) in experiment [1] and 97% (active) in experiment [4]. In addition, the inhibition in experiment [2] was 13%; in experiment [3], -1%. In addition, the result in experiment [5], in experiment [6], in experiment [7] and in experiment [8] was inactive.
In the case of `Oc1ccc2[nH]cc(C3CCN(CCCNCc4ccc(-c5ccccc5)cc4)CC3)c2c1`, the results for the growth inhibition in experiment [1] and in experiment [4] were -1% and 101% (active), respectively. Moreover, the inhibition is 22% in experiment [2] and -4% in experiment [3]. Also, the outcome in experiment [5], in experiment [6], in experiment [7] and in experiment [8] was inactive.
As to `Cc1c(CNCCCNc2cc(=O)c3ccccc3[nH]2)sc(C(F)=C(F)F)c1Br`, the growth inhibition in experiment [1] was 18%; in experiment [4], 94% (active). In addition, the inhibition is 7% in experiment [2] and -2% in experiment [3]. The outcome in experiment [5], in experiment [6], in experiment [7] and in experiment [8] was inactive.
Turning to `COc1ccc(Nc2ncc3c(-c4cccc(NC(=O)Cc5ccc(F)cc5)c4)c[nH]c3n2)cc1OC`, the growth inhibition in experiment [1] was 90% (active); in experiment [4], 101% (active). Besides, the inhibition in experiment [2] was 21%; in experiment [3] it was 8%. For the same molecule, the result in experiment [5], in experiment [6], in experiment [7] and in experiment [8] was inactive.
Regarding `Nc1ncc(Cc2cc(Cl)c(N)c3ncccc23)c(N)n1`, the growth inhibition in experiment [1] is 95% (active); in experiment [4], 89% (active). The inhibition in experiment [2] is 5%; in experiment [3], 1%. The result in experiment [5], in experiment [6], in experiment [7] and in experiment [8] was inactive.
For `CN1CCC(C(=O)N(Cc2ccc(-c3ccc(CNCCc4ccc(S(C)(=O)=O)cc4)cn3)cc2)C2Cc3ccccc3C2)CC1`, the growth inhibition is 49% in experiment [1] and 98% (active) in experiment [4]. For the same molecule, the inhibition in experiment [2] is 21%; in experiment [3], -2%. Moreover, the outcome in experiment [5], in experiment [6], in experiment [7] and in experiment [8] was inactive.
In the case of `CC(=O)Nc1ccc(C2NC(=O)NC(c3ccccc3)=C2c2nc3ccccc3s2)cc1` (centres undefined), the growth inhibition in experiment [1] is 96% (active); in experiment [4] it was 93% (active). The inhibition was -3% in experiment [2] and 3% in experiment [3]. For the same molecule, the outcome in experiment [5], in experiment [6], in experiment [7] and in experiment [8] was inactive.
As to `Cn1c2c(c3ccccc31)CN(CCC1(c3ccc(Cl)c(Cl)c3)CN(C(=O)c3ccccc3)CCO1)CC2` (centres undefined), the growth inhibition in experiment [1] was 88% (active); in experiment [4], 97% (active). Besides, the inhibition in experiment [2] is 10%; in experiment [3] it was 3%. Moreover, the outcome in experiment [5], in experiment [6], in experiment [7] and in experiment [8] was inactive.
Take `O=C(/C=C/c1ccc(Cl)c(Cl)c1)NCCCCCN1CCC(NC(=O)Nc2ccc(F)c(F)c2)CC1`: the growth inhibition is 4% in experiment [1] and 99% (active) in experiment [4]. The values for the inhibition in experiment [2] and in experiment [3] were 24% and 2%, respectively. Moreover, the outcome in experiment [5], in experiment [6], in experiment [7] and in experiment [8] was inactive.
As to `COc1cc2c(cc1C(F)(F)F)N(C(=O)Nc1cccc(-c3ccc(CN(C)C)cc3)c1)CC2`, the growth inhibition in experiment [1] was 93% (active); in experiment [4], 101% (active). Besides, the inhibition in experiment [2] is 95% (active); in experiment [3] it was 1%. Besides, the outcome in experiment [5], in experiment [6], in experiment [7] and in experiment [8] was inactive.
Take `NCc1ccc(CNCc2ccc(-c3ccc(-c4nc5ccc(C(F)(F)F)cc5[nH]4)s3)cc2)cc1`: the growth inhibition in experiment [1] was 92% (active); in experiment [4] it was 95% (active). The inhibition was 34% in experiment [2] and -2% in experiment [3]. Moreover, the result in experiment [5], in experiment [6], in experiment [7] and in experiment [8] was inactive.
With `CCc1cc2c(cc1OCCN(C)C)N(C(=O)Nc1ccc(-c3ccncc3)c(Cl)c1)CC2`, the growth inhibition was 7% in experiment [1] and 95% (active) in experiment [4]. In addition, the inhibition in experiment [2] is 18%; in experiment [3], -1%. Further, the result in experiment [5], in experiment [6], in experiment [7] and in experiment [8] was inactive.
`N#Cc1ccc(-c2ccc(C(=O)NCCCCN3CCC(c4ccc5c(c4OCc4ccccn4)CCCC5)CC3)cc2)cc1`: the growth inhibition in experiment [1] was 39%; in experiment [4], 96% (active). In addition, the inhibition was 37% in experiment [2] and 6% in experiment [3]. Besides, the outcome in experiment [5], in experiment [6], in experiment [7] and in experiment [8] was inactive.
As to `COc1ccc2c(NN=Cc3ccc(Cl)cc3)ccnc2c1`, the results for the growth inhibition in experiment [1] and in experiment [4] were 100% (active) and 101% (active), respectively. Moreover, the inhibition is 8% in experiment [2] and 5% in experiment [3]. The result in experiment [5], in experiment [6], in experiment [7] and in experiment [8] was inactive.
For the molecule `Cc1cccc2[nH]c(-c3cccc(-c4ccc(NC(=O)CN5CCOCC5)cc4)c3)nc12`, the growth inhibition in experiment [1] is 12%; in experiment [4], 94% (active). The inhibition is 59% (active) in experiment [2] and 4% in experiment [3]. The outcome in experiment [5], in experiment [6], in experiment [7] and in experiment [8] was inactive.
Take `NC1CCCN(Cc2ccc(-c3ccc(-c4nc5ccccc5[nH]4)s3)cc2)C1` (centres undefined): the growth inhibition was 99% (active) in experiment [1] and 102% (active) in experiment [4]. For the same molecule, the inhibition in experiment [2] was 40%; in experiment [3], -2%. The outcome in experiment [5], in experiment [6], in experiment [7] and in experiment [8] was inactive.
